Compound activity (PubChem)
SW480 rereplic – A quantitative high throughput screen for small molecules that induce DNA re-replication in SW480 colon adenocarcinoma cells. SW480 DNA re-replication, Hoechst DNA content imaging, 48 h. AID 624297, 2012. Potency, µM (doses to about 46.1 µM), for the others: at the top dose re-replication activation, hits mostly activators. 1.8% of 340,000 active; also: potency is read from the fitted curve at half-maximal effect; % of control where 0% means no effect; nearly all actives have a fitted effect of over 55% in size
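Hoechst fluorescence of nuclei (405 nm excitation, 500-530 nm emission) measured by plate-scanning imager after 48 hr compound exposure at 37 C; re-replication scored as increased number of nuclei with elevated intensity.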
KB-3-1 tox – qHTS assay for MDR1-selective chemotherapeutics: Primary screen using the parental adenocarcinoma cell KB-3-1 | 1.4% of 400,000 active | KB-3-1 viability, CellTiter-Glo ATP luminescence, 72 h | Potency, µM (top dose mostly 46.1 µM), most hits filed as cytotoxic | AID 1347075, 2019; also: potency is read from the fitted curve at half-maximal effect; % is scaled to controls: 0 for no effect and ±100 for the full control effect; nearly all actives have a fitted effect of over 60% in size
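Viability of parental KB-3-1 cells, measured by CellTiter-Glo luminescence, followed a 72 h incubation at 37 °C with pinned compounds in phenol-red-free DMEM containing 10% FBS.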
IL-1B inflam inh – qHTS for Inhibitors of Inflammasome Signaling: IL-1-beta AlphaLISA Primary Screen | THP-1 LPS/ATP IL-1B secretion, AlphaLISA, 16 h; stronger effect = lower value | activity change, % at 57.5 µM | 4.7% of 360,000 active; in the data active = activity change below about -50%; inconclusive = mostly about -30% to -49%; also: % is scaled to controls: 0 for no effect and ±100 for the full control effect
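Secreted IL-1B measured by AlphaLISA bead assay after 16 h compound exposure of THP-1 cells; compounds (final up to 57.5 uM) added 1 h before LPS (250 ng/mL) and ATP (1.25 mM) stimulation; lower signal means less secretion.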
MCF10A rerep – A quantitative high throughput screen for small molecules that induce DNA re-replication in MCF 10a normal breast cells; MCF 10A DNA re-replication, Hoechst nuclear intensity, 48 h; 2.9% of 350,000 active; Potency, µM (highest dose often 46.1 µM), without a hit: top-dose activity, positive = re-replication, usual class: activators; also: potency is read from the fitted curve at half-maximal effect; % of control where 0% means no effect; nearly all actives have a fitted effect of over 50% in size
KB-V1 MDR tox – qHTS assay for MDR1-selective chemotherapeutics: Primary screen using the drug-selected MDR subline cells KB-V1; Potency, µM (highest dose often 46.1 µM), hits mostly cytotoxic; 3.4% of 400,000 active; AID 1347076, 2019; KB-V1 MDR cells viability, CellTiter-Glo, 72 h; also: potency is read from the fitted curve at half-maximal effect; % is scaled to controls: 0 for no effect and ±100 for the full control effect; nearly all actives have a fitted effect of over 60% in size
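KB-V1 MDR subline cells in DMEM (phenol-red free, 10% FBS) exposed to compounds in qHTS concentration series for 72 h at 37 degrees C. Viability read by CellTiter-Glo luminescence; concentration-effect curves fitted after normalization and correction.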
* = called active by the depositor; i = inactive; ? = inconclusive; . = no result shown; [ ] = another dose, or the depositor's remark. A selection: hits, their analogues and other compounds. The true share with any hit is near 9.9%. Unless noted, calls follow the shape of the dose curve; as a rule, active = well fitted curve in the direction sought with a large enough effect; inconclusive = small, poorly fitted or top-dose-only effect, or another doubt; inactive = no such curve, though single readings can be large; an effect the other way counts as inactive or inconclusive.

SMILES | SW480 rereplic | KB-3-1 tox | IL-1B inflam inh | MCF10A rerep | KB-V1 MDR tox
CCOC(=O)c1nc(Nc2ccc(N3CCC(C)CC3)cc2)c2ccccc2n1 | -18.3% | i | -8.8 | 14.4% | i
CCCCc1ccc(NC2=NCC(=O)N2CCc2ccccc2)cc1 | 4.6% | ? | ? | 23.7% | ?
c1ccc(-c2c[n+]3c(n2-c2ccccc2)SCC3)cc1 | 20.6% | 3.26µM* | -10.0 | 12.2% | ?
OC(c1ccccc1)(c1ccccc1)c1nccc2ccccc12 | 2.2% | ? | -55.1* | 9.6% | 18.4µM*
CN=CC1=C(O)c2ccccc2C1=O | 28.0% | i | 22.8 | 13µM* | i
COc1ccc(-n2nc(C(=O)c3cccs3)cc(-c3nc4ccccc4[nH]3)c2=N)cc1 | ? | ? | ? | 6.6% | 16.4µM*
O=C(CN1CCSc2ccccc21)N1CCCCC1 | . | i | . | . | i
CCOC(=O)c1nn(-c2ccc3c(c2)CCN3C(C)=O)cc1O | 15.9% | i | -23.5 | 14.6µM* | i
Cc1nn(C)c(C)c1S(=O)(=O)N1CCCC(C(=O)N2CCN(c3ccc(Cl)cc3)CC2)C1 (centres undefined) | -4.9% | 18.4µM* | -23.2 | 0.1% | i
COc1ccc(-n2nc3cc(C)c(NC(=S)NC(=O)c4ccccc4C)cc3n2)cc1 | 10.8% | i | -4.2 | 3.66µM* | i
COc1cc(C(=O)N2CCN(C3=NS(=O)(=O)c4ccccc43)CC2)cc(OC)c1OC | . | i | 1.2 | . | i
CCN(C(=O)COC(=O)c1c2c(nc3ccccc13)/C(=C/c1ccccc1)CC(C)C2)C1CCS(=O)(=O)C1 (centres undefined) | 7.31µM* | ? | -20.4 | ? | ?
CC(=O)[C@]1(O)Cc2c(O)c3c(c(O)c2[C@@H](O[C@H]2C[C@H](N)[C@H](O)[C@H](C)O2)C1)C(=O)c1ccccc1C3=O | -219.1% | 0.0731µM* | -105.8* | 1.6% | 1.84µM*
Cc1ccc(C(c2nnnn2CCc2ccccc2)N2CCSCC2)cc1 (centres undefined) | 2.1% | i | -18.0 | 2.1% | ?
CCc1sc(C(=O)Nc2ccc(N3CCOCC3)cc2)cc1C | 14.3% | ? | -64.1* | -18.7% | i
CC(=O)OC(=C(OC(C)=O)c1ccccc1)c1ccccc1 | -1.1% | i | -5.0 | -0.9% | i
CN1CCc2cc3c(c4c2[C@H]1[C@H](O)c1ccccc1-4)OCO3 | -10.6%[9.22 µM] | i | -62.0* | -26.9% | i
O=C(CN1CCC(n2nnc3ccccc32)CC1)NCc1cccs1 | 1.5% | i | -0.9 | 9.8% | 23.1µM*
COc1ccc(NC(=O)COC(=O)CCc2ccccc2)c(OC)c1 | -8.0% | i | 26.4 | -0.9% | i
CC[N+](C)(CC)CCOC(=O)C(O)(c1ccccc1)C1CCCCC1 (centres undefined) | 10.9% | i | -55.4* | 5.9% | i
C=CCn1cc(C(=O)OCC)c(=O)c2cc(F)c(F)cc21 | -14.8% | i | 8.3 | 0.4% | i
CCn1c(-c2ccc(N)cc2)nc2ccccc21 | 1.2% | ? | -2.0 | 12.3% | i
Nc1n[nH]c2cc(=O)n(-c3cccc(C(F)(F)F)c3)nc12 | 7.31µM* | i | ? | -2.4% | i
CC(C)C[C@H]1CNC(=S)N1C[C@H]1CCCN1C[C@H](Cc1ccccc1)N1C[C@H](CC(C)C)N(CCc2ccccc2)C1=S | . | i | 3.4 | . | i
COc1ccccc1OC(C)C(=O)N1CC(=O)Nc2ccccc21 (centres undefined) | -3.6% | i | -12.6 | -2.2% | i
COc1ccccc1CNS(=O)(=O)c1ccc2c(c1)CC(C)N2C(C)=O (centres undefined) | . | i | . | . | i
Cc1nn(-c2ccccc2)c2nc(-c3ccco3)cc(C(=O)O)c12 | -0.2% | i | 16.5 | ? | i
